Publication PMC4336329 (PLoS ONE, 2015)
Among all 310,000 compounds or so, about 14,000 (4.5%) showed an effect of 50% or more. The effect is printed as a negative number. The sample as a whole holds a higher share of strong results than the screen did.

target: human ether-à-go-go-related gene (hERG) potassium channel (human, UniProt Q12809); experiment: primary screen, population patch clamp on CHO cells stably expressing hERG; higher = less effect of the substance
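Note: peak tail current of the secondary pulse compared with the same well before compound.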

Sequence of human ether-à-go-go-related gene (hERG) potassium channel (Q12809 whole entry, looked up): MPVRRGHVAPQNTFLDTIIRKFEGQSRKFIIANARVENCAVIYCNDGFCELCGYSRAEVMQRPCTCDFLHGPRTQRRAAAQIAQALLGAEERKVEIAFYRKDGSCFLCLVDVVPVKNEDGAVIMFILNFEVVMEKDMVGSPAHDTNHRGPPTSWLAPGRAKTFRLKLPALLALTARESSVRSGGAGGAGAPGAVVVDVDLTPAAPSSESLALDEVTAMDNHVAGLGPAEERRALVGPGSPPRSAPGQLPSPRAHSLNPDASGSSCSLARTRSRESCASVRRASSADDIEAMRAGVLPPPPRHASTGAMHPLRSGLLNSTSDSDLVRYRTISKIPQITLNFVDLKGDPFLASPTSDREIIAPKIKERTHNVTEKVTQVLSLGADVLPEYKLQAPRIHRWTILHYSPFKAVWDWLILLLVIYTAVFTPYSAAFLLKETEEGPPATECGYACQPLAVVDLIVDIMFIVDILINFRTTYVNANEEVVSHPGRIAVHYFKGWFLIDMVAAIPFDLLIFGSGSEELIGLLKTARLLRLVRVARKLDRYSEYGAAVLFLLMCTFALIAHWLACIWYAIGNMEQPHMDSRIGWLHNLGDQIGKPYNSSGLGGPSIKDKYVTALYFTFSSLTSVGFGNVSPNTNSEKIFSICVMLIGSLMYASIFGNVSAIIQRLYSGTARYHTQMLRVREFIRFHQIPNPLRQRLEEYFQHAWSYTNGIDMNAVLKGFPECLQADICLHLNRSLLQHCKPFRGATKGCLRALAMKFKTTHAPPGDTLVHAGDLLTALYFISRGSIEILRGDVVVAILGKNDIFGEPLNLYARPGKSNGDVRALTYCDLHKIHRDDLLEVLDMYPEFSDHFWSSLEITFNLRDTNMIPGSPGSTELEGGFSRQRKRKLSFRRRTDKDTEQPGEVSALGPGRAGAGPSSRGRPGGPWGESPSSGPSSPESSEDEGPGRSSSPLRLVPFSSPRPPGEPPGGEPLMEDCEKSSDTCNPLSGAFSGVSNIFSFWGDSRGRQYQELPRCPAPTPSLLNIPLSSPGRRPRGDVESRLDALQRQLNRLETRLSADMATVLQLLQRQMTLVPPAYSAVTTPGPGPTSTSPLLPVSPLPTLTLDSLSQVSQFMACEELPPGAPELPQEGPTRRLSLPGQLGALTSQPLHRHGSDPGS

| Compound | hERG current change (%, negative = inhibition) at 10uM [%] |
| --- | --- |
| Cc1c(Cl)cccc1N1C(=O)C2ON(c3ccccc3)C(c3cccnc3)C2C1=O (stereo not shown) | 4.12 |
| C[n+]1c2n(c3ccccc31)N=C(c1ccc(-c3ccccc3)cc1)CS2.[Br-] | -79.7 |
| COCC1CCN(Cc2cn(C)nc2-c2cccc(Cl)c2)C1 (stereo not shown) | -2.21 |
| CCOc1ccc(S(=O)(=O)N2CCC(C(=O)NC3CCCCC3)CC2)cc1 | 18.3 |
| Cc1sc2ncnc(NC3CCN(Cc4ccccc4)CC3)c2c1C | -79.6 |
| O=C(c1ccccc1)N1CCN(c2ccc([N+](=O)[O-])c(N3CCOCC3)c2)CC1 | -7.22 |
| O=C(C1CC(=O)N(c2ccc(Cl)cc2)C1)N1CCOCC1 (stereo not shown) | -0.293 |
| COc1ccc(-c2nnc(SCC#N)o2)cc1 | 11.3 |
| CC1=C(C(=O)OCC2CCCCC2)C(c2ccc(O)cc2)NC(=O)N1 (stereo not shown) | 12.7 |
| COc1ccccc1-c1nnc(C2CCN(S(=O)(=O)c3ccc([N+](=O)[O-])cc3)CC2)o1 | -74.6 |
| COc1cc2c(C(=O)Nc3ccc4c(c3)OCO4)cn(CC(C)C)c(=O)c2cc1OC | -2.44 |
| COc1ccccc1-c1nnc(SC(C(=O)c2c[nH]c3ccccc23)c2ccccc2)n1C (stereo not shown) | 20.8 |
| O=[N+]([O-])c1ccc(O)c(/C=N/n2c(-c3ccccc3)n[nH]c2=S)c1 | 17.9 |
| COC(=O)c1c(NC(=S)NN2CCOCC2)sc2c1CCCC2 | 8.03 |
| Cc1ccc(S(=O)(=O)N2CCN(C(=O)c3c(-c4ccccc4)noc3C)CC2)cc1 | -4.97 |
| CCn1c(=O)cc(OCC(=O)NCCCN2CC(C)CC(C)C2)c2ccccc21 (stereo not shown) | -12.5 |
| C(=N\Nc1nc(N2CCCC2)nc(N2CCCC2)n1)/c1cccnc1 | 6.33 |
| CCN(CC)CC#CCOC(c1ccccc1)c1ccccc1.Cl | -43.3 |
| COc1ccccc1N1CCN(c2cnccn2)CC1 | -2.25 |
| CCOC(=O)C1CCCN(C(=O)CCC(=O)Nc2ccc3nc(N4CCOCC4)cc(C)c3c2)C1 (stereo not shown) | -23.7 |
| CCCCCCCN1C(Nc2ccccc2)=NC[C@@H]1C | -68 |
| CC1CC(C)CN(CCCNC(=O)Cn2ncc3c([nH]c4ccccc43)c2=O)C1 (stereo not shown) | -18 |
| COCCCn1c(SCC(=O)Nc2sc3c(c2C#N)CCCC3)nnc1-c1ccncc1 | -49.4 |
| Cc1ccc(CNC(=O)CCC2CCCN(Cc3c(C)nn(C(C)C)c3C)C2)o1 (stereo not shown) | -16.6 |
| Cc1ccc(C(=O)C2CCN(S(=O)(=O)c3c(C)noc3C)CC2)cc1 | -67.3 |
| COC(=O)c1ccccc1NC(=O)CN1CCOCC1 | 5.86 |
| CN1CCN(c2ccc3c(c2)S(=O)(=O)c2ccccc2C3=O)CC1 | -23.4 |
| CC(C)(C)n1cnc2cc(NCc3ccc(Br)cc3)ccc21 | -69.2 |

| Compound | hERG current change (%, negative = inhibition) at 10uM [%] |
| --- | --- |
| CC(C)C(=O)Nc1cccc(NC(=O)c2cccc([N+](=O)[O-])c2)c1 | -30.9 |
| N#CCCn1cc(C(=O)Nc2ccc([N+](=O)[O-])cc2)c(-c2ccc3c(c2)OCCO3)n1 | -72.8 |
| Cc1ccccc1-c1nc(SCc2ccccn2)c2c(=O)n(C)c(=O)n(C)c2n1 | 28.7 |
| Cl.Clc1ccc(-c2ccc(CNCc3ccccn3)o2)cc1 | -52.4 |
| Cc1ccc(NC(=O)C(C)Sc2nnc(C3CC3)n2C2CC2)cc1S(=O)(=O)N1CCOCC1 (stereo not shown) | -51 |
| CCCCN1C[C@H](C)[C@@H](CC(=O)NCc2ccccc2)C1=O | -10.5 |
| Cc1ccccc1N(CC(=O)NCCSC1CCCCC1)S(=O)(=O)c1ccccc1 | -16 |
| CS(=O)(=O)c1ccc(Cl)c(NC(=O)COC(=O)c2ccc(-n3cnnn3)cc2)c1 | -7.82 |
| O=[N+]([O-])c1ccc(-n2cnc3ccccc32)c([N+](=O)[O-])c1 | -57.8 |
| CCOC(=O)c1cccc(NC(=O)c2cccs2)c1 | -13.1 |
| CCCCC(=O)Nc1cc(OCC)c(NC(=O)c2ccccc2[N+](=O)[O-])cc1OCC | -4.27 |
| CCOP(=O)(OCC)C(NC(=O)Nc1cccc(Cl)c1)c1ccccc1 (stereo not shown) | 5.75 |
| CCCCCCCCCCCCCCCCn1cc[n+](C)c1.[Br-] | -18.4 |
| CCCCNS(=O)(=O)c1ccc2c(c1)oc(=O)n2CC(=O)OCC | 5.06 |
| CCOC(=O)c1noc(C)c1C(=O)Nc1nc(C)cc(C)n1 | 11.5 |
| CC(C)n1ncc2c(C(=O)N3CCN(c4ccccc4)CC3)cc(-c3ccccc3)nc21 | 17.2 |
| CCCN1CCC(=O)N([C@H](CSc2ccc(OC)cc2)c2ccccc2)CC1 | -76.5 |
| O=C(CCCc1ccccc1)N1CCc2ccccc21 | 10.1 |
| COc1ccc(CC(=O)Nc2ccc(N3CCOCC3)cc2)cc1S(=O)(=O)N1CCOCC1 | 0.936 |
| CCCn1c(N2CCN(CC(=O)NCc3cccs3)CC2)nc2ccccc21 | -74.7 |
| COc1ccc(NC(=O)C(=O)NCC(c2ccco2)N2CCc3ccccc3C2)cc1 (stereo not shown) | -23.5 |
| CCCn1c(NCc2cccs2)nc2ccccc21 | -29.3 |
| O=C1CCC([N+](=O)[O-])C(C2CC=CCC2)N1 (stereo not shown) | 4.76 |
| O=C(CCC(=O)N1CCN(c2ccccc2F)CC1)c1ccc(F)cc1 | -35.4 |
| O=C(NNc1ccccn1)C(=O)NNS(=O)(=O)c1ccc(F)cc1 | 12.5 |
| CCCNC(=O)c1nn2c(C(F)(F)F)cc(-c3ccccc3)nc2c1Cl | -4.1 |
| CC(OC(=O)CNC(=O)COc1ccccc1)C(=O)N(C)Cc1ccccc1 (stereo not shown) | 5.07 |
